sEH inhibitor: blocks human soluble epoxide hydrolase activity; recombinant human sEH enzymatic activity assay; inhibition, % at 2 µM; hit rate 0.34% among 91,000; in the data active means inhibition above about 80%
Ec RNAP inh: blocks E. coli RNA polymerase transcription. fluorescence transcription assay. inhibition, %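 (tested at 10 µM)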. hit rate 0.2% among 62,000; in the data active means inhibition above about 20%
Target sequence (P0A8V2 whole entry, looked up): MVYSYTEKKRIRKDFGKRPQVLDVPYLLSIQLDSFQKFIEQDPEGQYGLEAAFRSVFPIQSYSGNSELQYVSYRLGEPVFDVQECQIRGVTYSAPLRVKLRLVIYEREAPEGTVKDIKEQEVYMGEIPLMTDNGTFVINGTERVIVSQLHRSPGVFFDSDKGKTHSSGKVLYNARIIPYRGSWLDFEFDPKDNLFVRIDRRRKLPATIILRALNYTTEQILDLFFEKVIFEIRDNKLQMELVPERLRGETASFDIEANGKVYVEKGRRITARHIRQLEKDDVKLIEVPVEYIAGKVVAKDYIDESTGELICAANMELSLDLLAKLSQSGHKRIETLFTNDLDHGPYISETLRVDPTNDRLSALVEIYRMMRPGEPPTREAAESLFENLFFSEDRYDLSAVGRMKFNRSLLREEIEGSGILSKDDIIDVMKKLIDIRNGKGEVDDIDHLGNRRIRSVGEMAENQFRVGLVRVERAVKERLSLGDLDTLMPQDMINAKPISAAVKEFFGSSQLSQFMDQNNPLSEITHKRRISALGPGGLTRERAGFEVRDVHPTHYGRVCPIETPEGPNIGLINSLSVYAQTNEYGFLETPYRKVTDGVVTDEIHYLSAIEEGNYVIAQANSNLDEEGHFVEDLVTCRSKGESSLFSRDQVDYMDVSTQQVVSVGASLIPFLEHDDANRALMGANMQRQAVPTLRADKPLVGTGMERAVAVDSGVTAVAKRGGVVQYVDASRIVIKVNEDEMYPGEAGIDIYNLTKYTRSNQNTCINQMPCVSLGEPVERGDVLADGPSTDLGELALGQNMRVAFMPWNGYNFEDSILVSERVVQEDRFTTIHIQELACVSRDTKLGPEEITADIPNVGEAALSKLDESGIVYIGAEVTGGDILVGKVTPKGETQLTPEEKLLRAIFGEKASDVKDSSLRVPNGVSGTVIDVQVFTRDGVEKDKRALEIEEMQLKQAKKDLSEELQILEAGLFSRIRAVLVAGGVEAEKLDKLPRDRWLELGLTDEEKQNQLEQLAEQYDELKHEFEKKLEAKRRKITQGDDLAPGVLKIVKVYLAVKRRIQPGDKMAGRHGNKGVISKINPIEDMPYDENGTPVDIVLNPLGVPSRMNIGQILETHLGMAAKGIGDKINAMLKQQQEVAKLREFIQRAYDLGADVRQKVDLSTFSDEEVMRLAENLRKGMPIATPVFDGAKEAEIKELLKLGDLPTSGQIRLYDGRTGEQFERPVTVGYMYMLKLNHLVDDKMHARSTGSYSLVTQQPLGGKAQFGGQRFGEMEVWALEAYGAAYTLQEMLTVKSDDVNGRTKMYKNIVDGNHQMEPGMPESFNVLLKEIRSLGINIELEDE
MT1-MMP txn act: activates MT1-MMP transcription; HT1080 MT1-MMP promoter luciferase reporter, luminescence, overnight; stronger effect = higher value; activation factor at 10 µM; hit rate 0.16% among 86,000; AID 750;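 active means activation factor of at least 2 for MT1-MMP transcription at 10 µM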
PTPN22 act: LYP (human) phosphatase activation; AID 697; hit rate 0.11% among 96,000; activation, % at 2 µM; Q9Y2R2; recombinant LYP, DiFMUP fluorescence; 0 = plate median, 100 = signal doubled;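 active means activation at 2 µM above a set limit, the mean plus 5 SD, cut at about 37% in these data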
LYP inh 2: inhibitors of human LYP (PTPN22) phosphatase. Q9Y2R2. recombinant LYP catalytic domain, DiFMUP fluorescence. inhibition, % at 2 µM. hit rate 0.21% among 96,000. AID 640;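 active means inhibition at 2 µM at or above a set limit, the screen mean plus 3 SD, cut at about 24% in these data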
sEH activator: activators of human soluble epoxide hydrolase | P34913 | purified human sEH enzymatic activity, activator screen | activation, % at 2 µM | hit rate 0.04% among 91,000 | AID 717; in the data active means activation above about 37%
Numbers stand for hits; – = inactive; · = not tested or not shown. Rows were chosen to be rich in hits. Some 0.64% of all compounds tested hit in one or more screens of this group.

SMILES	sEH inhibitor	Ec RNAP inh	MT1-MMP txn act	PTPN22 act	LYP inh 2	sEH activator
CC(C)C(CCNC(=O)CC(Cc1ccccc1)c1ccco1)c1ccco1 (configuration not stated)	–	·	–	–	24.1	–
CCCc1cc2c(n1Cc1cc(F)cc(F)c1)C(C)C1CN(C(=O)c3ccccc3)C(C)(C(=O)OC)C21 (configuration not stated)	·	·	–	·	·	·
COc1ccc(C(=O)c2sc3nc(-c4ccccc4)ccc3c2N)cc1OC	–	·	·	–	25.0	–
O=[N+]([O-])c1ccc2nccn2c1	–	·	·	–	–	–
Cc1ccc(-n2c(CNc3ccc(F)cc3)nnc2SCC(=O)N2CCCC2)cc1	–	36.4	–	–	–	–
Cc1nn(-c2ccccc2)c(C)c1/C=N/NC(=O)c1cc(C23CC4CC(CC(C4)C2)C3)[nH]n1	–	·	·	–	37.7	–
O=C1CCC(C(=O)OCc2c(Cl)cccc2Cl)N1 (configuration not stated)	–	·	–	–	–	–
CC(=O)Nc1ccccc1-c1nnc(SCc2ccccc2Cl)[nH]c1=O	–	·	–	–	–	–
CCS(=O)(=O)n1nc(-c2ccc(Cl)cc2)nc1SC	–	·	–	–	–	–
O=C(NCCc1c[nH]c2ccccc12)C1CCC(Cn2c(=S)[nH]c3ccccc3c2=O)CC1 (configuration not stated)	94.8	·	·	–	–	–
O=C(Nc1cccc2ccccc12)N1CCOCC1	–	–	–	–	–	–
CN(C)c1cc[n+](Cc2c(Cl)cccc2Cl)cc1	–	·	–	–	–	–
CC(C)C(CCNC(=O)CN1C(=O)c2ccccc2C1=O)c1ccco1 (configuration not stated)	–	–	–	–	–	–
COC(=O)[C@@]1(Cc2ccccc2)[C@H]2c3cc(C(=O)N4CCCC4)n(Cc4c(CO)[nH]cc(C)c4=O)c3C[C@H]2CN1C(=O)c1ccccc1	·	·	–	·	·	·
c1ccc2c(N3CCCCC3)nc(N3CCCCC3)nc2c1	–	–	–	–	–	–
CN1CCN(S(=O)(=O)c2cccc([N+](=O)[O-])c2)CC1	–	·	·	–	–	38.6
O=C(Nc1ccc(N2CCOCC2)c(Cl)c1)c1cccnc1Cl	–	·	–	–	–	–
CC(C)(C)c1csc(NC(=O)c2ccc3nccnc3c2)n1	–	·	2	–	–	–
Nc1c(C(=O)c2ccccc2)sc2snc(SCC(=O)c3ccccc3)c12	–	·	·	–	–	–
Nc1ccc(O)c(-c2nc3ccccc3s2)c1	–	–	2.1	–	–	–
O=C1N(O)C2(C=CCCC2)/C(=N\O)C12CCCCC2 (configuration not stated)	–	33.5	–	–	–	–
c1ccc(-c2nn3c(Cn4cnc5ccccc54)nnc3s2)cc1	–	–	–	–	–	–
CSc1cccc(NC(=O)Nc2ccc(Cl)cc2)c1	82.3	·	–	–	–	–
COCCNC(=O)C1(CC(C)C)C=CCN1C(C)=O (configuration not stated)	·	·	–	·	·	·
COc1ccc(CNc2nc(NCc3ccc(OC)c(OC)c3)n(C(=O)c3cccs3)n2)cc1OC	–	·	·	–	–	–
SMILES	sEH inhibitor	Ec RNAP inh	MT1-MMP txn act	PTPN22 act	LYP inh 2	sEH activator
CC(=O)/C(C#N)=C1\NC(=O)C(Cc2ccccc2Cl)S1 (configuration not stated)	–	32.0	–	–	–	–
N#Cc1ccc(-c2ccco2)nc1SCC(=O)c1ccc(Cl)cc1	·	21.2	–	–	–	·
O=C(N/N=C\c1ccc(Cl)s1)c1cccs1	94.4	·	·	–	–	–
CCn1c(C(=O)N2CCCC(C(=O)NCCCc3ccccc3)C2)cc2sccc21 (configuration not stated)	93.9	–	–	–	–	–
Cn1c(C(=O)N2CCCC(C(=O)NCc3cccs3)C2)cc2sccc21 (configuration not stated)	–	–	–	–	–	–
O=C(Nc1nc2c(ccc3ccccc32)s1)c1ccco1	–	–	2.3	–	–	–
Cc1cc(C(C)(C)C)cc(C)c1COC(=O)C1CCC(=O)N1 (configuration not stated)	–	–	–	–	27.1	–
CCn1c(C(=O)N2CCCC(C(=O)NCCc3ccc(C)cc3)C2)cc2sccc21 (configuration not stated)	–	–	–	–	–	–
CCSc1c(C(=O)NC)ccc2c1C(=O)c1ccccc1C2=O	–	·	–	–	–	–
COc1c(C)cccc1C(=O)Nc1ccc(N2CCOCC2)c(Cl)c1	–	·	2.2	–	–	–
O=C(Nc1cccc2ccccc12)c1ccc(OC(=S)N2CCOCC2)cc1	87.7	·	·	–	–	–
Cc1nnc(N(Cc2ccco2)C(=O)c2ccc(C#N)cc2)s1	–	·	–	–	26.9	–
Cc1cc(=O)c2n(Cc3ccc(Cl)cc3)nc[n+]2[nH]1	·	48.9	–	·	·	·
CCn1c(CSc2nc3ccccc3s2)nnc1SCC(=O)c1ccc(O)c(O)c1	–	·	·	–	45.5	–
Cn1c(C(=O)N2CCCC(C(=O)NCCCSC3CCCCC3)C2)cc2sccc21 (configuration not stated)	92.1	–	–	–	–	–
O=C(NCc1ccccc1)C1CCN(C(=O)NCc2ccccc2)CC1	·	–	–	·	·	·
Cc1ccccc1CSc1nccn1-c1ccccc1	–	·	·	–	–	–
O=C(CCNS(=O)(=O)c1cccs1)Nc1nccs1	·	–	–	–	–	·
O=C(CSc1nnc(CNc2ccc(F)cc2)n1-c1ccccc1)N1CCOCC1	–	·	–	–	–	–
Cc1ccc(C(C(=O)NC2CCCC2)N(Cc2cccs2)C(=O)c2csnn2)o1 (configuration not stated)	–	·	–	–	–	–
COc1cccc(/C=N/NC(=O)c2[nH]c(C)c(C(=O)N/N=C/c3cccc(OC)c3O)c2C)c1O	–	·	·	–	–	–
CC(C)CNc1nnnc2c1sc1nc(N3CCOCC3)c3c(c12)CC(C)(C)SC3	–	·	·	–	24.6	–
CSc1ccccc1NC(=O)Nc1ccc(Cl)cc1	–	·	–	–	–	–
COC(=O)[C@@H]1C[C@H]2CC[C@H](O)C[C@H]2N1Cc1ccccc1OS(=O)(=O)c1ccc(C)cc1	·	·	–	·	·	·
Cc1cc(N2CCN(c3nc(N4CCOCC4)nc4ccccc34)CC2)c2ccccc2n1	–	–	–	39.0	–	–
CCC(C)c1ccc(NC(=O)C2CCN(c3ncccn3)CC2)cc1 (configuration not stated)	98.8	·	–	–	–	–
CCCCn1c(SCC(=O)Nc2nnc(C)s2)nc2c1c(=O)n(C)c(=O)n2C	–	31.3	–	–	–	–
COc1ccc(-c2ccc3c(N)c(C(=O)c4ccc(OC)c(OC)c4)sc3n2)cc1	–	·	·	–	–	–
Cn1nc(-c2ccc(Cl)cc2)nc2c(=O)n(C)c(=O)nc1-2	–	·	–	–	44.9	–
COc1cccc(/C=N/NC(=O)c2ccc(-c3ccccc3)cc2)c1O	–	·	·	–	27.6	–
